The target in assay [1] is Protein kinase C gamma type (Homo sapiens) (UniProt P05129). The note with it: at 1 µM.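 Note: each value is an averaged percent inhibition of the enzyme.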
Assay [2] has as its target T1, Protein kinase C iota type (Homo sapiens) (UniProt P41743).
T1 sequence (whole entry): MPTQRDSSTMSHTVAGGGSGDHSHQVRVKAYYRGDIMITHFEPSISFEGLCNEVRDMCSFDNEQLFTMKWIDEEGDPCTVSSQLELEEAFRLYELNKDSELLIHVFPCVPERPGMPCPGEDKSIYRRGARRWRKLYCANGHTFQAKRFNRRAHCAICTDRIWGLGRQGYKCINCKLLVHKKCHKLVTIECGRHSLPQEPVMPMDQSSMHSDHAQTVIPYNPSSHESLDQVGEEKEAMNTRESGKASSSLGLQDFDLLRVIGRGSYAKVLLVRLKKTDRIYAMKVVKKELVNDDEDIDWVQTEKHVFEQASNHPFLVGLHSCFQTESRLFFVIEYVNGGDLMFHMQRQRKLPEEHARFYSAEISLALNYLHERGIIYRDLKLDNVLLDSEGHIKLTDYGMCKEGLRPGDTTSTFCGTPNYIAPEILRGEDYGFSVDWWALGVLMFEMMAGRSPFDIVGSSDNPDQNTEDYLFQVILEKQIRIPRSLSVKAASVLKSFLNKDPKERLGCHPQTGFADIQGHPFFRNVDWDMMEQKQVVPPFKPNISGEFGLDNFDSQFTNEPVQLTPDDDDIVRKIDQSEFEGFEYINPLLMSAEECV
The settings on record: at 0.1 µM.

The target of assay [3] is T1, Protein kinase C iota type (Homo sapiens). The settings on record: at 1 µM.
The target of assay [4] is Protein kinase C theta type (Homo sapiens) (UniProt Q04759). The note with it: at 0.1 µM.
Assay [5] has the same target. The note with it: at 1 µM.
Assay [6] concerns the target Protein kinase C beta type (Homo sapiens) (UniProt P05771). The settings on record: at 0.1 µM.
For assay [7] the target is unchanged. The settings on record: at 1 µM.
Assay [8] addresses T2, Serine/threonine-protein kinase D1 (Homo sapiens) (UniProt Q15139).
T2 sequence (whole entry): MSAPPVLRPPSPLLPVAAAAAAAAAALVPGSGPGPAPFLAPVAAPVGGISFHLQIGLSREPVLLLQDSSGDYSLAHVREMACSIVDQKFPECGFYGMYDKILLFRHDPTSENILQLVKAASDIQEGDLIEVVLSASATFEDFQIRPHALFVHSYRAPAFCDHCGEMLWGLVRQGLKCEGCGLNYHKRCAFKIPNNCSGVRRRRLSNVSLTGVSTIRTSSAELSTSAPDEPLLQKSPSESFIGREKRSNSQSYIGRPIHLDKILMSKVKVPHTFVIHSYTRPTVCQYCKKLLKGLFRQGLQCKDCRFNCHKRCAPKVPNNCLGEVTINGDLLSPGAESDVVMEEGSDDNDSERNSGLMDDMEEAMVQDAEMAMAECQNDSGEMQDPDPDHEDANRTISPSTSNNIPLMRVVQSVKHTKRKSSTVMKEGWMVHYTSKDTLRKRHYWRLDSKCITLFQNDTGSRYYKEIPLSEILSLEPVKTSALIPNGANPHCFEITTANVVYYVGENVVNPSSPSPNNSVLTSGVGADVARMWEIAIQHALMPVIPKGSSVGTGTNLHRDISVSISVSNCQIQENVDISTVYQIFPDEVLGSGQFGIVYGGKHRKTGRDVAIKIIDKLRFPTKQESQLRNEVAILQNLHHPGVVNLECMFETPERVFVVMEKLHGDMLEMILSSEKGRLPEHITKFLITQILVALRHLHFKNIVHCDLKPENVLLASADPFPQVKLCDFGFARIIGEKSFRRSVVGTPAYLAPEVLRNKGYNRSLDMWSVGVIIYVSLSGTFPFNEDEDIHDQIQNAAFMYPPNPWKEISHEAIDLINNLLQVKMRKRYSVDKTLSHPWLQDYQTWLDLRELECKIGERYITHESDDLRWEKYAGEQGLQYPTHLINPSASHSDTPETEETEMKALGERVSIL
The note with it: at 0.1 µM.

In assay [9] the target is T2, Serine/threonine-protein kinase D1 (Homo sapiens). The settings on record: at 1 µM.
The target of assay [10] is T3, Serine/threonine-protein kinase D2 (Homo sapiens) (UniProt Q9BZL6).
T3 sequence (whole entry): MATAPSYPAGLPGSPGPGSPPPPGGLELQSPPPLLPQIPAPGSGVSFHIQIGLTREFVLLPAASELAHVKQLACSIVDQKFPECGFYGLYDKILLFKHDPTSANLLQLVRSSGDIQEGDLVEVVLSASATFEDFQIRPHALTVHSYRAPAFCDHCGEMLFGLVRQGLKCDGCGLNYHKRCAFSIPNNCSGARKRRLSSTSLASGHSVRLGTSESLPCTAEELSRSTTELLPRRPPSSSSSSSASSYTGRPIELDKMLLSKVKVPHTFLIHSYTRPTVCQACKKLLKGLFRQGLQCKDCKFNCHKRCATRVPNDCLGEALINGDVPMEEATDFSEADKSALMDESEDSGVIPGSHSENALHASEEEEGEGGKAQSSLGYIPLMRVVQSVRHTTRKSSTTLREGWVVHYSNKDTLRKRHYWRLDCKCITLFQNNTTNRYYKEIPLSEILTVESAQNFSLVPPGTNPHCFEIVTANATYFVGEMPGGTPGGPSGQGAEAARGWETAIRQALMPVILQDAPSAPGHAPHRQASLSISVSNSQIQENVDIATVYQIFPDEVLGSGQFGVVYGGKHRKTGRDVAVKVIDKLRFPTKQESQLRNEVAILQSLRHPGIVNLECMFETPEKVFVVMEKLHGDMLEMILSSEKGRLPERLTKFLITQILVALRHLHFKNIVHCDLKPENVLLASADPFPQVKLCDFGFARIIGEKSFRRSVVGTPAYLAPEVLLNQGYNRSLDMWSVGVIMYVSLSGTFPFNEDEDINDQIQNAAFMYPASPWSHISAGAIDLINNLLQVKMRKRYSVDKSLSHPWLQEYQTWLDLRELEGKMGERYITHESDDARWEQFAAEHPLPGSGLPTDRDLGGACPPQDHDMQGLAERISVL
The note with it: at 0.1 µM.

Assay [11] concerns the target T3, Serine/threonine-protein kinase D2 (Homo sapiens). The settings on record: at 1 µM.
Assay [12] addresses T4, Serine/threonine-protein kinase D3 (Homo sapiens) (UniProt O94806).
T4 sequence (whole entry): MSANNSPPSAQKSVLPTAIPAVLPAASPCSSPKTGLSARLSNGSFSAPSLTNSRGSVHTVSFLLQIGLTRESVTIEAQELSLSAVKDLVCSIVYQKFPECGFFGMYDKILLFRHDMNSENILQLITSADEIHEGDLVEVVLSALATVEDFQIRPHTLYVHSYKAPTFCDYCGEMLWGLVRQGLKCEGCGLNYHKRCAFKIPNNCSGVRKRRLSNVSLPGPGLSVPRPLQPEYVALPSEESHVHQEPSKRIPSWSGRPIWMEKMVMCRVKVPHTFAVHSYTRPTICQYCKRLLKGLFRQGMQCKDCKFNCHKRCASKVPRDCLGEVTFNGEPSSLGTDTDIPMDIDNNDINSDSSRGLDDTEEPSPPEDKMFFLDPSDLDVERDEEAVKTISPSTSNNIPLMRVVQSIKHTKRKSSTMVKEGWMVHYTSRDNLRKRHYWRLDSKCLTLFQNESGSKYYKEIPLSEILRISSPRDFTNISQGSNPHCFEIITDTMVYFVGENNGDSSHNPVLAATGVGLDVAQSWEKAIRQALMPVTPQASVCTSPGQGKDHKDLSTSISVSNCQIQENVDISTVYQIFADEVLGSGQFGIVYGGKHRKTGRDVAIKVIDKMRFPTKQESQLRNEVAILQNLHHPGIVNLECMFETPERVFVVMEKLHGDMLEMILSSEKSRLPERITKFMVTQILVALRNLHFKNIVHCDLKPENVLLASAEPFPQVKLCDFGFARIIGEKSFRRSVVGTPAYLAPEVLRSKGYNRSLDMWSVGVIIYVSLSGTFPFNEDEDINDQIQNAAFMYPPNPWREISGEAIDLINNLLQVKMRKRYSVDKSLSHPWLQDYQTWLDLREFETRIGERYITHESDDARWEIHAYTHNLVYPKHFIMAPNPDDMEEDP
The note with it: at 0.1 µM.

Assay [13] concerns the target T4, Serine/threonine-protein kinase D3 (Homo sapiens). The note with it: at 1 µM.
The target in assay [14] is T5, cGMP-dependent protein kinase 1 (Homo sapiens) (UniProt Q13976).
T5 sequence (whole entry): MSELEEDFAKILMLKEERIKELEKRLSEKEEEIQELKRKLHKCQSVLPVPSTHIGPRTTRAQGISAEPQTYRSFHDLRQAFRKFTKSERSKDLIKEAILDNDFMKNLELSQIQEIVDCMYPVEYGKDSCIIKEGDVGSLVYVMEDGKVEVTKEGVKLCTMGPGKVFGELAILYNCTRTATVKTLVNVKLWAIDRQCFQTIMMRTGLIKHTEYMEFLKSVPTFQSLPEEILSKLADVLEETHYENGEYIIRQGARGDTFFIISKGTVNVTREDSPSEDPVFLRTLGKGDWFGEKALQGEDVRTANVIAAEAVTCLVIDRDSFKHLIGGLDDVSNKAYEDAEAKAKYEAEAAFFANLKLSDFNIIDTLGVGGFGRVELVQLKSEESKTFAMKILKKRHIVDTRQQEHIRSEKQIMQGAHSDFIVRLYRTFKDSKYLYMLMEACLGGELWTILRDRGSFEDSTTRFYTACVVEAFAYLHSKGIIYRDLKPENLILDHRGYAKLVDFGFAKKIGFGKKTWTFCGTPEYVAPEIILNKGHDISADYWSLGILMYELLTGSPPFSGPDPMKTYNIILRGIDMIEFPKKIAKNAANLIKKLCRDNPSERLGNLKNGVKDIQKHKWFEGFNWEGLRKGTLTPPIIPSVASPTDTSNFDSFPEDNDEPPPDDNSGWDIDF
The settings on record: at 0.1 µM.

Assay [15] concerns the target T5, cGMP-dependent protein kinase 1 (Homo sapiens). The settings on record: at 1 µM.
Assay [16] deals with T6, cGMP-dependent protein kinase 2 (Homo sapiens) (UniProt Q13237).
T6 sequence (whole entry): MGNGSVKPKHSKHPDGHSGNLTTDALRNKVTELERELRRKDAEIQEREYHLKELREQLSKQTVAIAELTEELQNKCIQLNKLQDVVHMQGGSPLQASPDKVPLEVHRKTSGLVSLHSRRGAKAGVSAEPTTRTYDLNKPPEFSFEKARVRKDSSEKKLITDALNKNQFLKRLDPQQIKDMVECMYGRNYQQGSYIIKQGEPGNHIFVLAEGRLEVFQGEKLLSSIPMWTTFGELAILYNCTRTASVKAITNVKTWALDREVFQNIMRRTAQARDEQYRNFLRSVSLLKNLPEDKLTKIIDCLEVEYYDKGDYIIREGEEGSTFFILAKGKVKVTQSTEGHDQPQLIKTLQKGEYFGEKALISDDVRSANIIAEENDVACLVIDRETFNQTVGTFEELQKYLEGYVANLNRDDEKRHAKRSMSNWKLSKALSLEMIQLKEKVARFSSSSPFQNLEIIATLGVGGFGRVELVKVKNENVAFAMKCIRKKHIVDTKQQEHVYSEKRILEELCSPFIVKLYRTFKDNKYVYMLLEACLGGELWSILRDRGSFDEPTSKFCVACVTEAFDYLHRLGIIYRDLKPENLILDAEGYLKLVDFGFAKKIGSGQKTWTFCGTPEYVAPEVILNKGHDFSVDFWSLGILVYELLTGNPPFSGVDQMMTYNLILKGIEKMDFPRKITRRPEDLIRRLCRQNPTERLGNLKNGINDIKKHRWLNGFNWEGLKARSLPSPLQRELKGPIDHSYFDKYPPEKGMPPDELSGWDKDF
The note with it: at 0.1 µM.

Assay [17] addresses T6, cGMP-dependent protein kinase 2 (Homo sapiens). The note with it: at 1 µM.
The target in assay [18] is T7, cAMP-dependent protein kinase catalytic subunit PRKX (Homo sapiens) (UniProt P51817).
T7 sequence (whole entry): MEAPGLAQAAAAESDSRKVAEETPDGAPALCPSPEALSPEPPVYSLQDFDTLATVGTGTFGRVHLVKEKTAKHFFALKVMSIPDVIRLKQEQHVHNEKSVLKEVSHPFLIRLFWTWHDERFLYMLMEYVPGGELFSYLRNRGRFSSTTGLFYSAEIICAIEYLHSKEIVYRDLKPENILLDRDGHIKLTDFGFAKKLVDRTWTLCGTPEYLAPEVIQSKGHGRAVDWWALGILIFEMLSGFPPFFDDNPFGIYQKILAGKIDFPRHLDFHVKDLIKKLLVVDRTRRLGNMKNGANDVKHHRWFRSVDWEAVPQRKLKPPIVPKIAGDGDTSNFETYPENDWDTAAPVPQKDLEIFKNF
The settings on record: at 0.1 µM.

The target in assay [19] is T7, cAMP-dependent protein kinase catalytic subunit PRKX (Homo sapiens). The note with it: at 1 µM.
The target in assay [20] is Rho-associated protein kinase 1 (Homo sapiens) (UniProt Q13464). The settings on record: at 0.1 µM.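 Note: values are mean percent inhibition of ROCK1.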

Structures are written as SMILES.

Protein kinase C theta type (Homo sapiens), sequence (Q04759 whole entry, looked up): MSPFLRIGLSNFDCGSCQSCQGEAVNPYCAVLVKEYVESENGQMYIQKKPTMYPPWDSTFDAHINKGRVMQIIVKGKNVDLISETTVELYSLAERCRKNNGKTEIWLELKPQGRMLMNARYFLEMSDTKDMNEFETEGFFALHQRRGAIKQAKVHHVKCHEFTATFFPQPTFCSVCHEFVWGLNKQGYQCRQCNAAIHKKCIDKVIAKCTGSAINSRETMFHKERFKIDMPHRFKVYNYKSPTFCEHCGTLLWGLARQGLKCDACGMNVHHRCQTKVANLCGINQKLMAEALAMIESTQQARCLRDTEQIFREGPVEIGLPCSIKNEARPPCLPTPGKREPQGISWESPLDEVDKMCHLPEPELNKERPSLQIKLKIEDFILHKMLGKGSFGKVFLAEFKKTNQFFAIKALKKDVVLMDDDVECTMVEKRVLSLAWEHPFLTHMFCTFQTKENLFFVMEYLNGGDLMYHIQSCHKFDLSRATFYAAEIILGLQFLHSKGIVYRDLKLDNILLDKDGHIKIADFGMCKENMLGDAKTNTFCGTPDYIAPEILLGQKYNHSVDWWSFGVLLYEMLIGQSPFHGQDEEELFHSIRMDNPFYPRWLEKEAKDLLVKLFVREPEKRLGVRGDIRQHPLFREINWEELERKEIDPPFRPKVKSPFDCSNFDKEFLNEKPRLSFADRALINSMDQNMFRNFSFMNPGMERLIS
Protein kinase C beta type (Homo sapiens), sequence (P05771 2-671 limits assumed): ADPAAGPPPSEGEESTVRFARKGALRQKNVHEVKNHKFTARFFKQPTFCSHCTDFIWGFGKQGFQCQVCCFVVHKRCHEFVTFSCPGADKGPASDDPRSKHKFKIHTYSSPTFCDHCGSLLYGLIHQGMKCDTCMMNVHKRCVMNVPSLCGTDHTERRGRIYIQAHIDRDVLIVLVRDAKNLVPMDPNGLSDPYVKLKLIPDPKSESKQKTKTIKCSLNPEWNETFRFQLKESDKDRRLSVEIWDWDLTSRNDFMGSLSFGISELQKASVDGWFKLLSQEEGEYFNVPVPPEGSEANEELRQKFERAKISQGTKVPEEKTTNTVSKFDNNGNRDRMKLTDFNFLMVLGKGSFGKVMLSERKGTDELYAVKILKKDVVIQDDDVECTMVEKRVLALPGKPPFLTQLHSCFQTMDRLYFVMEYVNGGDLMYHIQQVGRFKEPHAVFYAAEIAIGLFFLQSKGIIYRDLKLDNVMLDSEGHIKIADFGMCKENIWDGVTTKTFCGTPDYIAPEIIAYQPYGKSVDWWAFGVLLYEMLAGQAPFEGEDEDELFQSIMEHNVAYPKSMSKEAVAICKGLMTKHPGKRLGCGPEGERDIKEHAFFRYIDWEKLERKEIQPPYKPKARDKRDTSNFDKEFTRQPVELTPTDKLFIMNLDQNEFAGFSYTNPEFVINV
Rho-associated protein kinase 1 (Homo sapiens), sequence (Q13464 2-1354 limits assumed): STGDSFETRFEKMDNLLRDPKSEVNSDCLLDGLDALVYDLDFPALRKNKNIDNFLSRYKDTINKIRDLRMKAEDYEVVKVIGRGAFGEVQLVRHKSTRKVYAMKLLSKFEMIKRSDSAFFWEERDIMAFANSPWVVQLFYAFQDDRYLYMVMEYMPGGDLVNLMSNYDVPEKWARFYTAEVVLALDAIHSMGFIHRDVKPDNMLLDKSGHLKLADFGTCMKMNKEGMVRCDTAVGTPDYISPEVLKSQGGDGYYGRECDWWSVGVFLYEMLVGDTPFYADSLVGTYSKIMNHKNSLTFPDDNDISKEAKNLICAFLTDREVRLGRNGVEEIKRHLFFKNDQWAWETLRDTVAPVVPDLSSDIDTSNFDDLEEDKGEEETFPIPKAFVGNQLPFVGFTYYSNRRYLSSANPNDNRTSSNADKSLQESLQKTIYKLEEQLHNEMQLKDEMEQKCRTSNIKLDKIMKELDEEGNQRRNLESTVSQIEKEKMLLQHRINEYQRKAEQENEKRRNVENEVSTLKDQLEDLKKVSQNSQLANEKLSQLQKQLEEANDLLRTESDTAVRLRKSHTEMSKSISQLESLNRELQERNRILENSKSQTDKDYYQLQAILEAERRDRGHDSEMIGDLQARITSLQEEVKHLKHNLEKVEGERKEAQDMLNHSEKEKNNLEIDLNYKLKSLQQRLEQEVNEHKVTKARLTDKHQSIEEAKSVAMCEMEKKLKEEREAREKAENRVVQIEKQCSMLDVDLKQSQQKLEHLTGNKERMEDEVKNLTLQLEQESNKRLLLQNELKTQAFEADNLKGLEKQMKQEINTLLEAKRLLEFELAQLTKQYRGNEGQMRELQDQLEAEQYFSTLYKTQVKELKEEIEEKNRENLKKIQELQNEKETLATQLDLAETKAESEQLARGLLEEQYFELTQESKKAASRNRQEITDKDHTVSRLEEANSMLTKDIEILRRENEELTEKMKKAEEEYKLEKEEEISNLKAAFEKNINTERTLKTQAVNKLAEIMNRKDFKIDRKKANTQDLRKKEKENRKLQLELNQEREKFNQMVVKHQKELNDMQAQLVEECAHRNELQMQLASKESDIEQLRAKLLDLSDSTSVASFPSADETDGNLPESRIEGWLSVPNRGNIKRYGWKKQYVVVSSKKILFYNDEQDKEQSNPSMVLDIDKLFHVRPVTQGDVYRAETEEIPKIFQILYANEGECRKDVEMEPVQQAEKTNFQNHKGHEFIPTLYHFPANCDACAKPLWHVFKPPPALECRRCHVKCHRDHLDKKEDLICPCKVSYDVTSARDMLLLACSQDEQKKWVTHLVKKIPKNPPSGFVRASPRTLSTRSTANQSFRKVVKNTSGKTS

In the case of `CCC(=O)Nc1ccc(C)c(-c2ccc(C(=O)NCC3CC3)cc2)c1`, the inhibition (usually the percentage by which the read-out fell short of the control) in [1] came out at 2.13%; in [2] it was 0.11%; in assay [3], 0.41%; in assay [4] it was 1.23%; in [5], 1.92%; in [6] it was 0.61%. In addition, the inhibition is 1.48% in assay [7]; 2.88% in assay [8]; 2.86% in [9]; 1.86% in assay [10]; 0.39% in [11]; 2.64% in assay [12]. In addition, the inhibition is 2.11% in [13]; 2.33% in assay [14]; 2.99% in [15]; 1.03% in [16]; 3.23% in assay [17]; 0.64% in assay [18]. The values for the inhibition in assay [19] and in assay [20] were 1.66% and 2.95%, respectively.

For `O=C1Nc2ccccc2/C1=C/Nc1ccc(-n2cncn2)cc1`, the inhibition in [1] came to 2.93%; in assay [2], 2.78%; in assay [3], 2.15%; in assay [4] it was 2.93%; in assay [5], 4.7%; in assay [6] it was 1.94%. For the same molecule, the inhibition is 4.54% in assay [7]; 5.12% in assay [8]; 7.88% in assay [9]; 6.14% in assay [10]; 6.07% in [11]; 4.94% in assay [12]. In addition, the inhibition in [13] amounted to 6.5%; in assay [14], 3.06%; in assay [15], 5.48%; in assay [16], 2.51%; in assay [17], 14.4%; in assay [18] it was 2.56%. Moreover, the inhibition was found to be 7.18% in [19] and 1.71% in assay [20].
